# Measurements as given in PubChem BioAssay AID588342 (National Center for Advancing Translational Sciences (NCATS), 2011).
# The whole screen tested about 360,000 compounds, of which about 25,000 (6.9%) were called active. Inconclusive results (about 9%) are left out. Only a selection was taken, and actives are over-represented in it overall. Values without a mark were called inactive. The call rests on the fitted dose curve; in most records, active means well fitted inhibition curve with a large enough effect; inconclusive means small, poorly fitted or top-dose-only effect; inactive means flat fitted curve, though single readings scatter.
# Biological target: Luciferin 4-monooxygenase (Photinus pyralis) (UniProt P08659)
# Sequence (P08659 whole entry, looked up): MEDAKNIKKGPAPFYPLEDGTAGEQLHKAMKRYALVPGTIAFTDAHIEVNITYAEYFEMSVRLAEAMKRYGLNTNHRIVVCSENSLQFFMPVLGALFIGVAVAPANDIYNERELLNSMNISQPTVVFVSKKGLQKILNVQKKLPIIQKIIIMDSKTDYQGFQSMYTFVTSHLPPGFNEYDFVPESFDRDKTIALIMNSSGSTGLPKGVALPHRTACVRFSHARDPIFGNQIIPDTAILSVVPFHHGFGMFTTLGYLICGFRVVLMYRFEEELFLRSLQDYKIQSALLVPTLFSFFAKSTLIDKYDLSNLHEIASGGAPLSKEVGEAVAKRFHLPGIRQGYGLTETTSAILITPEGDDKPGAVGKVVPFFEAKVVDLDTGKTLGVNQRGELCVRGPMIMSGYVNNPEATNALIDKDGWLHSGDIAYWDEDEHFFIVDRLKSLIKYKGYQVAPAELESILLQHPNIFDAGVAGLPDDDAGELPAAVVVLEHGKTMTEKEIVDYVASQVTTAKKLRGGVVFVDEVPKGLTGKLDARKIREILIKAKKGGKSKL
# Assay: qHTS profiling assay for firefly luciferase inhibitor/activator using purifed enzyme and Km concentrations of substrates (counterscreen for miR-21 project); further: nearly all actives have a fitted effect of over 55% in size;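 on activity change, negative = inhibition: plate controls were vehicle for no effect and reference inhibitor for full effect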
# Details: purified FLuc, luminescence inhibition; series mostly up to 57.5 µM; activity change, negative = inhibition: at the top concentration
# Procedure, shortened: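 Purified P. pyralis luciferase (10nM final) with 10uM D-luciferin and 10uM ATP (Km levels) in 50mM Tris acetate pH 7.5, 10mM Mg acetate, 0.01% Tween-20, 0.05% BSA; qHTS 6-point titration, ~60 µM downward; luminescence read.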
# Potency means the concentration at half of the fitted maximal effect.
Compound,"activity change, negative = inhibition [%]",Potency
Cc1nc2c(-c3ccccc3)c(C)nn2c(C)c1CCC(=O)NCCc1ccccc1,-13.9,
O=C(Nc1nc2c(s1)CCCC2)c1ccccc1F,,0.338 µM (active)
Cc1ccc(-c2nnc(SCC(=O)NCc3ccccc3)nc2-c2ccc(C)cc2)cc1,-9.65,
COc1ccc(C(C(O)C(=O)c2c[nH]c3ccccc23)N2CCN(c3ccccc3)CC2)cc1 (stereo not given),1,
CCCN(C(=O)c1nc2nccc(C)n2n1)c1c(N)n(Cc2ccccc2)c(=O)[nH]c1=O,-2.05,
CO/N=C/CC(=O)c1ccc(OC)cc1,-0.488,
CCN(CC(=O)Nc1ccc(OC)cc1)C(=O)c1ccc(=O)n(Cc2ccccc2)n1,0.092,
Cc1nnc2n1N=C(c1ccccc1)CS2,-2,
CN(Cc1nc2ccc(F)cc2[nH]1)Cc1nc(CC2CC2)no1,-2.03,
COc1cc(C(=O)NCCc2csc3nc(-c4ccccc4C)nn23)cc(OC)c1OC,-6.88,
CN(C)c1nc(-c2cccnc2)nc(-c2ccc(Cl)cc2)c1C#N,0.952,
COCc1c(N)c(C)nc(Cl)c1C#N,,10.7 µM (active)
C/C(=C\C(=O)c1ccc(Br)cc1)N1CCCCC1,,15.1 µM (active)
O=S(=O)(c1ccccc1)c1nc(-c2ccc(Cl)cc2Cl)oc1N1CCCCC1,-0.863,
CCC(C(=O)Nc1ccc2c(c1)OCCO2)c1ccccc1 (stereo not given),-16.1,
Cn1nnc(NC(=S)NC(=O)c2ccccc2)n1,6.32,
COc1ccc(C(=O)CSc2nnnn2C)c(OC)c1,-3.87,
COc1ccc(Cn2ccn(Cc3cccc(OC)c3)c(=O)c2=O)cc1,1.98,
Cc1cccc(-c2nc(SCc3ccc(Br)cc3)n3[nH]c(=O)cc3n2)c1,-4.19,
CC(=O)N/C(=C/c1ccc(OC(F)F)cc1)C(=O)O,-0.154,
Cc1ccc(Nc2nc(N3CCOCC3)nc(N3CCOCC3)n2)cc1Cl,-1.72,
CCn1c(COc2cccc(OC)c2)nnc1SCC(=O)N1CCOCC1,6.62,
Cc1cccc(-n2cnc(C(=O)NNC(=S)Nc3ccccc3)c2)n1,-17.5,
O=C(Nc1ccc(Cl)cn1)c1cnn2cccnc12,,7.57 µM (active)
NC(=O)C1CCN(C(=O)c2ccc(-c3ccccc3)cc2)CC1,2.52,

Compound,"activity change, negative = inhibition [%]",Potency
COc1cccc(/C=N/NC(=O)CNC(=O)c2ccc(S(=O)(=O)N3CCOCC3)cc2)c1OC,0.36,
NS(=O)(=O)c1ccc2nc(NC(=O)C3=COCCO3)sc2c1,,12 µM (active)
COc1ccc(-c2noc(CCC(=O)N(C)c3ccccc3C)n2)cc1,-2,
Cc1ccc2oc(=O)c3cnn(CC(=O)N4CCCCCC4)c3c2c1,-0.0331,
O=C(N/N=C/c1sc(N2CCCCC2)nc1-c1cccs1)c1cccnc1,,21.3 µM (active)
CC(C#N)(NC(=O)CN1CCN(S(=O)(=O)c2cc(C(F)(F)F)ccc2Cl)CC1)C1CC1 (stereo not given),0.354,
Cc1ccccc1NC(=O)C1CCN(C(=O)NC2CCCCC2)CC1,1.56,
COc1ccccc1N(CC(=O)N/N=C(\C)c1ccccc1O)S(=O)(=O)c1ccc(C)cc1,3.81,
CN(Cc1ccccc1)C(=O)COc1ccccc1,,9.53 µM (active)
O=C(NNS(=O)(=O)c1ccccc1C(F)(F)F)c1cc2ncc(C(F)(F)F)cc2s1,0.509,
CCOC(=O)c1cn(Cc2cccc(C)c2)nn1,2.45,
O=C(c1noc2c1CCCC2)N1CCc2ccccc2C1,,16.9 µM (active)
O=C(CN1C(=O)/C(=C\c2ccccc2F)SC1=S)Nc1nc2ccccc2s1,-14.1,
COc1ccc2ncc3c(-c4ccc(C)c(C)c4)nn(CC(=O)NC4CCCC4)c3c2c1,-4.06,
CCOc1ccc(-n2c(C)nc3c(cnn3-c3ccc(C)cc3)c2=O)cc1,6.57,
CCCn1c2ccccc2c2cnn(CC(=O)NCCCOC(C)C)c(=O)c21,-5.29,
Cc1cccc(N(C(=O)c2ccc(CN3CCOCC3)o2)C(C(=O)NC2CCCCC2)c2ccc(F)cc2)c1 (stereo not given),0.757,
O=C(Nc1ccccc1)O/N=C1\CCCCC1c1ccc([N+](=O)[O-])cc1[N+](=O)[O-] (stereo not given),4.78,
Cc1ccc(Cl)c(NC(=O)CN2CCN(C=O)CC2)c1,-0.796,
O=C(Nc1ccncc1)c1cc2ccccc2o1,,12 µM (active)
Oc1cc(O)c2c(c1)OC(c1ccc(O)c(O)c1)C(O)C2 (stereo not given),5.83,
COC(=O)[C@H](C)NC(=O)Nc1ccc(OC(F)(F)F)cc1,0.295,
COc1ccc(C(=O)NC2=NCCS2)c(OC)c1,,6.01 µM (active)
CCOc1ccc(N(CC)C(=O)c2cc3c(=O)oc4ccccc4c3s2)cc1,-1.93,
CC1Cc2ccccc2N1S(=O)(=O)c1cccc(C(=O)NCC(c2ccco2)N2CCCC2)c1 (stereo not given),-0.976,

Compound,"activity change, negative = inhibition [%]",Potency
COc1cccc(-c2nnc(NC(=O)c3ccc(S(=O)(=O)N(CC(C)C)CC(C)C)cc3)o2)c1,2.84,
Cn1ncc(Br)c1C(=O)NCc1cccs1,-1.21,
O=C1CCN(C(=S)NCCc2ccccc2)CC1,0.463,
COc1ccc(-c2onc(C)c2C)cc1S(=O)(=O)NCC1CCN(Cc2cccc(F)c2)CC1,3.47,
CCC(=O)c1c[nH]c(C(=O)NCC2CCCO2)c1 (stereo not given),-1.61,
Cc1ccc(S(=O)(=O)N2CCCCC2)cc1C(=O)N1CCN(CCO)CC1,3.12,
O=C(c1ccc2nc(N3CCOCC3)sc2c1)N1CCN(c2ccc(Cl)cc2)CC1,-1.27,
Cc1ccn(-c2cccc(-n3ccc(C)n3)n2)n1,,3.38 µM (active)
O=C(NC(Cc1c[nH]c2ccccc12)C(=O)N/N=C/c1ccc(Br)cc1)c1cccs1 (stereo not given),3.94,
CN(Cc1cccnc1)C(=O)c1cc(COc2ccc3ncccc3c2)on1,-5.81,
O=C(O)c1ccccc1NC(=O)c1ccccc1-c1ccccc1C(=O)O,-3.24,
CCCCn1cc(S(=O)(=O)c2ccc(OCC)cc2)c(=O)c2cc(OC)c(OC)cc21,0.657,
Cc1cccc2c(=O)cc(CSc3ccccc3NC(=O)C(C)C)[nH]c12,-4.14,
CC(=O)Nc1ccc(S(=O)(=O)N2CCn3cccc3C2C)cc1 (stereo not given),-1.34,
O=C(Nc1ccc(C(F)(F)F)cc1)c1cccc(-n2cnnn2)c1,-11.7,
COc1cccc(CSc2nc3nc(C)cc(C)n3n2)c1,-7.46,
COC(=O)c1ccccc1NC(=S)NC(=O)c1ccccc1F,-17.6,
Cc1nn(Cc2ccc(F)cc2)c(C)c1NC(=O)c1cc(CC(C)C)on1,-4.75,
Cc1cc(C(=O)COc2ccc(Br)cc2F)c(C)n1C1CC1,,13.5 µM (active)
Cc1ccc(-n2c(=O)c3cccnc3n2CC(=O)NCc2ccc(F)cc2)cc1C,-12.7,
O=c1c2ccccc2nc2n1C(CSc1ccc(Cl)cc1)CN2 (stereo not given),4.01,
CCCCCn1c(=O)[nH]c2cc(C(=O)Nc3cc(C)cc(C)c3)ccc2c1=O,2.7,
CC1CCN(C(=S)c2ccc(-c3ccc(Cl)cc3Cl)o2)CC1,,12 µM (active)
Cc1ccc2sc(NNC(=O)c3ccc4c(c3)OCCO4)nc2c1C,-4.15,
COc1cc(/C=C(/NC(=O)c2ccc(Cl)cc2Cl)C(=O)O)cc(OC)c1OC,0.539,

Compound,"activity change, negative = inhibition [%]",Potency
CC(OC(=O)c1cc2ccccc2o1)C(=O)Nc1ccc(N2CCOCC2)cc1 (stereo not given),2.46,
C=CC[n+]1c(-c2ccc(C)cc2)csc1NNC(=O)Nc1ccccc1,,19 µM (active)
CCN(CC(=O)Nc1ccccc1C(=O)NC1CC1)Cc1cccs1,2.69,
Cc1nnc(SCC(=O)NCc2ccccc2Cl)c2nn(-c3ccccc3)c(C)c12,-15.3,
O=C(c1cc(COc2c(F)cccc2F)on1)N1CCSCC1,,19 µM (active)
COc1ccc(Nc2ncnc3sc(-c4ccccc4)cc23)c(OC)c1,,19 µM (active)
COc1ccccc1-n1c(-c2ccc(C)cc2)cn2c3c(=O)n(C)c(=O)n(C)c3nc12,-2.65,
Cc1cccc(-n2c(C)cc(/C=N/NC(N)=S)c2C)c1,-19.6,
COc1ccc2c(c1)c(=O)c(S(=O)(=O)c1ccc(F)cc1)cn2CC(=O)Nc1ccc(C)cc1C,-2.97,
Cn1c(=O)[nH]c(=O)c2c1[nH]c(=S)n2Cc1ccccc1,-1.53,
Oc1ccc2ccccc2c1C=Nc1ccccc1,,16.9 µM (active)
CCCn1c(C(O)c2ccc(OCC)cc2)nc2ccccc21 (stereo not given),4.37,
Cc1nn(-c2ccccc2)c(C)c1/C=C/C(=O)OC(C)C(N)=O (stereo not given),0.623,
Cc1ccc(C)c(N2CCN(CCCNC(=O)Nc3ccc(Cl)cc3)CC2)c1,1.01,
CC1=C(C(=O)OCc2ccccc2)C(c2ccc(C(F)(F)F)cc2)NC(=O)N1CCCCCC(=O)O (stereo not given),-18,
Cc1ccc2c(c1)N(CC(=O)N1CCOCC1)C(=O)CO2,2.75,
O=C(Nc1cccnc1)c1cccc(S(=O)(=O)N2CCCC2)c1,-2.12,
COc1ccc(-c2cn3ccsc3n2)cc1,,2.39 µM (active)
COc1ccccc1Nc1c2c(nc3ccc(NC(=O)/C=C/c4cc(OC)c(OC)c(OC)c4)cc13)CCCC2,22.1,
O=C(COC(=O)c1cc(S(=O)(=O)N2CCOCC2)ccc1Cl)NCCc1ccccc1,4.26,
CSc1ccccc1NC(=O)COC(=O)CCCOc1ccc(C)cc1,-0.833,
O=C1c2cccnc2C(Nc2ccc(S(=O)(=O)N3CCCCCC3)cc2)N1Cc1ccccc1 (stereo not given),-6.21,
O=C(c1ccco1)N1CCN(C(=O)c2cc(-c3ccccc3F)no2)CC1,,13.5 µM (active)
CC(C)Cc1cc(C(=O)Nc2cc(Br)ccc2O)no1,,12 µM (active)
Cc1ccc(-c2cc(N)on2)cc1,,16.9 µM (active)
